# Source: PubChem BioAssay (NCATS)
# Records with an inconclusive call do not appear. Unmarked numbers belong to inactive results. Active and inactive are the calls of the source. The call rests on the fitted dose curve; in most records, active means well fitted cell-killing curve with a large enough effect; inconclusive means small, poorly fitted or top-dose-only effect; inactive means flat fitted curve, though single readings scatter.
# Test: Cell Viability - LYMP2-019 (AID 973);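 further: cells exposed to compound for 24 h at 37 °C; nearly all actives have a fitted effect of over 55% in size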;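 on activity change, negative = cytotoxicity: 0% = DMSO alone and full effect = 92 µM tetraoctylammonium bromide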
# Details: LYMP2-019 lymphoblastoid cell line viability; series mostly up to 92.2 µM; activity change, negative = cytotoxicity: at the top concentration
# From the text: NIH Chemical Genomics Center [NCGC]
# NIH Molecular Libraries Screening Centers Network [MLSCN]
# National Institutes of Environmental Health Sciences [NIEHS]
# National Toxicology Program [NTP]
# We have developed a 1536-well cell-based assay for quantitative high throughput screening (qHTS) against a number of cell lines to determine in vitro cytotoxicity of small molecules. This particular assay uses a human lymphoblastoid cell line (LYMP2-019) purchased from Coriell Institute for Medical Research.
# NCGC Assay Protocol Summary:
# The CellTiter-Glo luminescent cell viability assay (Promega) is a homogeneous method to measure the number of viable cells in culture. The end point readout of this assay is based on quantitation of intracellular ATP, an indicator of metabolic activity, using the luciferase reaction. Luciferase catalyzes the oxidation of beetle Luciferin to oxyluciferin and light in the presence of ATP. The luminescent signal is proportional to amount of ATP present.
# Using the CellTiter-Glo luminescent cell viability assay, the amount of cellular ATP was measured in the lymphoblastoid cell line with complete culture medium following compound treatment for 24 hours. The assay was performed in opaque white Kalypsys 1536-well plates. In the screen, tetraoctylammonium bromide was used as positive control. Library compounds were measured for their ability to cause acute toxicity in the cell line, as reflected by a decrease in intracellular ATP levels, in a concentration-dependent manner. […] AC50 values were determined from concentration-response data modeled with the standard Hill equation.
# qHTS protocol for CellTiter Glo lymphoblastoid cellular assay
# [Step] [Parameter] [Value] [Description]
# 1. Reagent; 5 uL; 2500 lymphoblastoid cells/well
# 2. Time; 5 hr; 37 C incubation
# 4. Controls; 23 nL; Tetraoctylammonium bromide 6.4pM to 92 uM
# 5. Time; 24 hr; 37 C incubation
# 6. Reagent; 5 uL; CellTiter Glo reagent
# 7. Time; 30 min; Room Temperature
# 8. Detection; Luminescence; Viewlux plate reader
# Keywords: cell viability, cytotoxicity, lymphoblastoid cell line, luminescence, NTPHTS, NTPHTS_NCGC, NIEHS, DSSTox, MLSMR, MLSCN, NIH Roadmap, qHTS, NCGC
# Potency means the concentration at half of the fitted maximal effect.
SMILES,"activity change, negative = cytotoxicity [%]",Potency
CCC(C)(C)OC,-4.46,
Cc1ccc2oc(=O)ccc2c1,-12.5,
O=Cc1cccc(Br)c1,6.39,
CCCCC/C=C/C=C/C=O,,50.1 µM (active)
c1ccc(Oc2ccccc2)cc1,-2.68,
CC(=O)C1(C)CC2=C(CCCC2(C)C)CC1C (stereo not given),-4.18,
CC(O)COC(C)(C)C (stereo not given),1.11,
CC(O)CC(C)O (stereo not given),-7.12,
CCCCCCCCN,2.54,
O=C(O)CN(CC(=O)O)CC(=O)O,4.08,
O=[N+]([O-])c1cccc(Cl)c1,-5.55,
Cc1ccc(Cl)cc1,-6.86,
CCCCCCC(=O)O,3.52,
CCCCCCCCCCCCOCC1CO1 (stereo not given),-16,
Cc1ccc(C(C)(C)C)cc1,-10.5,
Cc1ccc(C)c(O)c1,-8.08,
CCCCCCCCC,-5.69,
O=[N+]([O-])c1c(Cl)cc(Cl)cc1Cl,-11.8,
CCCCC=O,-9.09,
CC(C)c1ccccc1,-9.57,

SMILES,"activity change, negative = cytotoxicity [%]",Potency
N#CCc1ccccc1[N+](=O)[O-],-6.32,
CC(C)(c1cc(Br)c(OCC(Br)CBr)c(Br)c1)c1cc(Br)c(OCC(Br)CBr)c(Br)c1 (stereo not given),-23.4,
FC(F)(F)c1ccccc1Cl,-5.61,
Cc1ccc(Cl)cc1N,-20.1,
CCOc1ccccc1N,3.48,
O=C1OC(=O)c2c(Cl)c(Cl)c(Cl)c(Cl)c21,-9.37,
Clc1ccc(Cl)c(Cl)c1Cl,-1.88,
Oc1cccc(Nc2ccccc2)c1,-18.1,
Nc1nc(-c2ccccc2)cs1,-23.6,
CCC(C)O (stereo not given),-6.15,
O=C(O)CNC(=O)c1ccc([N+](=O)[O-])cc1,-5.1,
ON=C1CCCCC1,2.34,
Nc1cccc(S(=O)(=O)O)c1,-6.83,
NC(=S)NNC(N)=S,-2.88,
CC(C)Cc1nccs1,-4.36,
CC(C)C(C)C,-3.3,
COc1ccc(OC)cc1,-7.18,
CCCCCCCCCCCCC1CO1 (stereo not given),2.5,
CCCOCC(C)OCC(C)O (stereo not given),-2.59,
CC(=C/C=C/C(C)=C/C=C/C=C(C)/C=C/C=C(C)/C=C/C(=O)O)/C=C/C(=O)O,-8.13,
